From PubChem BioAssay (EPA / NIEHS)
Calls of active or inactive are those of the source. How the source made its calls: active means hit-call score of the fitted dose curve at least 0.9, where 1 is the maximum; inactive means score below 0.9.

How the values were obtained:
[1] = BSK_hDFCGF_SRB: Viability Assessment in the BioMAP Diversity Plus: hDFCGF Assay (AID 2283061); conditions: primary human foreskin fibroblasts;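 further: cells exposed to compound for 24 h before the read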
Outline: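 Human foreskin primary fibroblasts were treated with compound and assessed 24 h after dosing. Total protein was measured by sulforhodamine B staining (0.1% SRB after 10% TCA fixation, 560 nm read) as a cytotoxicity marker, with bidirectional fitting against DMSO baseline.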

[2] = read-out: TIMP metallopeptidase inhibitor 1 (TIMP1), TIMP1 (gene 7076); experiment: BSK_hDFCGF_TIMP1: BioMAP Diversity Plus: hDFCGF Assay for TIMP metallopeptidase inhibitor 1 (TIMP1) Biomarker Activity (AID 2283062); conditions: primary human foreskin fibroblasts; actives raise or lower the signal
Outline: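 Primary human foreskin fibroblasts in the hDFCGF system were dosed with compound for 24 h, then TIMP-1 was measured by ELISA. Activity was fitted bidirectionally relative to DMSO control; parallel SRB staining assessed cytotoxicity.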

[3] = read-out: Monokine induced gamma interferon (MIG), CXCL9 (gene 4283); experiment: BSK_hDFCGF_MIG: BioMAP Diversity Plus: hDFCGF Assay for Monokine induced gamma interferon (MIG) Biomarker Activity (AID 2283063); conditions: primary human foreskin fibroblasts; actives raise or lower the signal
Outline: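 ELISA read-out of MIG from primary human dermal fibroblasts 24 h post-dosing. Gain or loss of signal fitted bidirectionally, DMSO as baseline.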

[4] = read-out: Matrix Metallopeptidase 1 (MMP1), MMP1 (gene 4312); experiment: BSK_hDFCGF_MMP1: BioMAP Diversity Plus: hDFCGF Assay for Matrix Metallopeptidase 1 (MMP1) Biomarker Activity (AID 2283064); conditions: primary human foreskin fibroblasts; actives raise or lower the signal
Outline: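 MMP1 levels quantified by ELISA 24 h after dosing human dermal fibroblast cultures, with parallel SRB total-protein staining for overt cytotoxicity. Data fitted in both directions against DMSO baseline.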

[5] = read-out: Vascular cell adhesion molecule 1 (VCAM1), VCAM1 (gene 7412); experiment: BSK_hDFCGF_VCAM1: BioMAP Diversity Plus: hDFCGF Assay for Vascular cell adhesion molecule 1 (VCAM1) Biomarker Activity (AID 2283065); conditions: primary human foreskin fibroblasts; actives raise or lower the signal;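 on AC50: VCAM-1 protein level quantified by ELISA after 24 h chemical exposure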
Outline: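 Primary human foreskin fibroblasts (hDFCGF system) were dosed with chemical and VCAM-1 was measured by ELISA 24 h later. Bidirectional curve fitting used DMSO as negative control and activity baseline.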

[6] = read-out: Plasminogen activator inhibitor-1 (PAI1), SERPINE1 (gene 5054); experiment: BSK_hDFCGF_PAI1: BioMAP Diversity Plus: hDFCGF Assay for Plasminogen activator inhibitor-1 (PAI1) Biomarker Activity (AID 2283066); conditions: primary human foreskin fibroblasts; actives raise or lower the signal
Outline: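 ELISA readout of PAI-1 from primary human skin fibroblast cultures, 24 h after compound addition. Gain or loss of signal was fitted bidirectionally against DMSO baseline.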

[7] = read-out: Intercellular Adhesion Molecule 1 (ICAM1), ICAM1 (gene 3383); experiment: BSK_KF3CT_ICAM1: BioMAP Diversity Plus: KF3CT Assay for Intercellular Adhesion Molecule 1 (ICAM1) Biomarker Activity (AID 2283067); conditions: primary human keratinocytes with fibroblasts; actives raise or lower the signal
Outline: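 Human keratinocyte plus foreskin fibroblast primary co-culture was exposed to chemical for 24 h. ICAM-1 was then quantified by ELISA, and the data were fit bidirectionally against DMSO as the negative control and baseline.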

[8] = read-out: Interferon-gamma inducible Protein 10 (IP10), CXCL10 (gene 3627); experiment: BSK_KF3CT_IP10: BioMAP Diversity Plus: KF3CT Assay for Interferon-gamma inducible Protein 10 (IP10) Biomarker Activity (AID 2283068); conditions: primary human keratinocytes with fibroblasts; actives raise or lower the signal
Outline: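 ELISA read-out of IP-10 after 24 h chemical dosing of human skin primary co-culture (keratinocytes, foreskin fibroblasts). Gain or loss of signal relative to DMSO, bidirectional curve fit.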

[9] = BSK_KF3CT_SRB: Viability Assessment in the BioMAP Diversity Plus: KF3CT Assay (AID 2283069); conditions: primary human keratinocytes with fibroblasts
Outline: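 Cytotoxicity was gauged by SRB staining (0.1% SRB, 10% TCA fixation, 560 nm) of parallel cultures at 24 h. The cells were primary human skin keratinocytes co-cultured with fibroblasts, and activity was fitted in both directions against DMSO.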

[10] = read-out: Interleukin-1 alpha (IL1a), IL1A (gene 3552); experiment: BSK_KF3CT_IL1a: BioMAP Diversity Plus: KF3CT Assay for Interleukin-1 alpha (IL1a) Biomarker Activity (AID 2283070); conditions: primary human keratinocytes with fibroblasts; actives raise or lower the signal
Outline: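 IL-1a was detected by ELISA 24 h after chemical treatment of a co-culture of human skin keratinocytes and foreskin fibroblasts. Gain or loss of signal was fitted against the DMSO baseline.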

[11] = read-out: TIMP metallopeptidase inhibitor 2 (TIMP2), TIMP2 (gene 7077); experiment: BSK_KF3CT_TIMP2: BioMAP Diversity Plus: KF3CT Assay for TIMP metallopeptidase inhibitor 2 (TIMP2) Biomarker Activity (AID 2283071); conditions: primary human keratinocytes with fibroblasts; actives raise or lower the signal
Outline: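 ELISA readout of TIMP-2 in keratinocyte plus foreskin fibroblast co-cultures (human skin primary cells), 24 h post-dose. Gain or loss of signal fitted relative to DMSO.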

[12] = read-out: Transforming growth factor beta 1 (TGFb1), TGFB1 (gene 7040); experiment: BSK_KF3CT_TGFb1: BioMAP Diversity Plus: KF3CT Assay for Transforming growth factor beta 1 (TGFb1) Biomarker Activity (AID 2283072); conditions: primary human keratinocytes with fibroblasts; actives raise or lower the signal
Outline: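 Read-out: ELISA for TGF-b1 in keratinocyte/foreskin fibroblast human skin co-culture, 24 h after dosing; bidirectional curve fit vs DMSO baseline; gain or loss of signal scored.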

[13] = read-out: C-C motif chemokine 2 (Homo sapiens) (UniProt P13500); experiment: BSK_KF3CT_MCP1: BioMAP Diversity Plus: KF3CT Assay for Monocyte Chemoattractant Protein 1 (MCP1/CCL2) Biomarker Activity (AID 2283073); conditions: primary human keratinocytes with fibroblasts; actives raise or lower the signal
Outline: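 Human keratinocyte plus foreskin fibroblast primary co-culture exposed to chemical for 24 h. MCP-1 levels measured by ELISA. Bidirectional curve fitting relative to DMSO negative control as baseline.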

[14] = read-out: urokinase plasminogen activator (uPA), PLAU (gene 5328); experiment: BSK_KF3CT_uPA: BioMAP Diversity Plus: KF3CT Assay for urokinase plasminogen activator (uPA) Biomarker Activity (AID 2283075); conditions: primary human keratinocytes with fibroblasts; actives raise or lower the signal
Outline: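 ELISA read-out of uPA 24 h after dosing human skin keratinocytes co-cultured with foreskin fibroblasts. Signal change fitted both ways relative to DMSO; sulforhodamine B on parallel cultures marks overt cytotoxicity.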

[15] = read-out: CD40, CD40 (gene 958); experiment: BSK_LPS_CD40: BioMAP Diversity Plus: LPS Assay for CD40 Biomarker Activity (AID 2283076); conditions: primary human HUVEC with PBMC; actives raise or lower the signal
Outline: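 Primary human umbilical vein endothelial cells co-cultured with peripheral blood mononuclear cells, LPS-stimulated, were dosed with chemical and read 24 h later. CD40 levels were measured by ELISA and fitted bidirectionally against DMSO as negative control and baseline.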

[16] = read-out: E-selectin (Homo sapiens) (UniProt P16581); experiment: BSK_LPS_Eselectin: BioMAP Diversity Plus: LPS Assay for Eselectin Biomarker Activity (AID 2283077); conditions: primary human HUVEC with PBMC; actives raise or lower the signal
Outline: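 Human umbilical vein endothelial cells co-cultured with peripheral blood mononuclear cells under LPS stimulation; E-selectin measured by ELISA 24 h after chemical dosing. Activity fitted bidirectionally against DMSO as negative control and baseline.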

[17] = read-out: Interleukin-8 (IL8), CXCL8 (gene 3576); experiment: BSK_LPS_IL8: BioMAP Diversity Plus: LPS Assay for Interleukin-8 (IL8) Biomarker Activity (AID 2283078); conditions: primary human HUVEC with PBMC; actives raise or lower the signal
Outline: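 Human umbilical vein endothelial cells co-cultured with PBMC were stimulated with LPS; IL-8 levels were measured by ELISA 24 h after chemical dosing. Activity was fitted bidirectionally against DMSO as negative control and baseline.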

[18] = read-out: Interleukin-1 alpha (IL1a), IL1A (gene 3552); experiment: BSK_LPS_IL1a: BioMAP Diversity Plus: LPS Assay for Interleukin-1 alpha (IL1a) Biomarker Activity (AID 2283080); conditions: primary human HUVEC with PBMC; actives raise or lower the signal
Outline: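 Human umbilical vein endothelial cells co-cultured with peripheral blood mononuclear cells were LPS-stimulated and exposed to test chemicals for 24 h. IL-1 alpha was quantified by ELISA, with bidirectional curve fitting against DMSO as the negative control and baseline.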

[19] = read-out: Matrix Metallopeptidase 9 (MMP9), MMP9 (gene 4318); experiment: BSK_KF3CT_MMP9: BioMAP Diversity Plus: KF3CT Assay for Matrix Metallopeptidase 9 (MMP9) Biomarker Activity (AID 2283074); conditions: primary human keratinocytes with fibroblasts; actives raise or lower the signal
Outline: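 MMP-9 quantified by ELISA after 24 h chemical treatment of primary human skin keratinocyte/fibroblast co-cultures; gain or loss fitted against DMSO, with parallel SRB staining (0.1% SRB, 560 nm) for overt cytotoxicity.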

[20] = BSK_LPS_SRB: Viability Assessment in the BioMAP Diversity Plus: LPS Assay (AID 2283079); conditions: primary human HUVEC with PBMC;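 further: total protein by sulforhodamine B absorbance as a cytotoxicity measure; measured one day after compound addition; fitted in both directions against DMSO so loss or gain of signal counts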
Outline: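 Human umbilical vein endothelial cells co-cultured with PBMC (LPS system) were dosed for 24 h. Total protein was stained with 0.1% sulforhodamine B after 10% TCA fixation, read at 560 nm, and fitted bidirectionally against DMSO baseline.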

E-selectin (Homo sapiens), sequence (P16581 whole entry, looked up): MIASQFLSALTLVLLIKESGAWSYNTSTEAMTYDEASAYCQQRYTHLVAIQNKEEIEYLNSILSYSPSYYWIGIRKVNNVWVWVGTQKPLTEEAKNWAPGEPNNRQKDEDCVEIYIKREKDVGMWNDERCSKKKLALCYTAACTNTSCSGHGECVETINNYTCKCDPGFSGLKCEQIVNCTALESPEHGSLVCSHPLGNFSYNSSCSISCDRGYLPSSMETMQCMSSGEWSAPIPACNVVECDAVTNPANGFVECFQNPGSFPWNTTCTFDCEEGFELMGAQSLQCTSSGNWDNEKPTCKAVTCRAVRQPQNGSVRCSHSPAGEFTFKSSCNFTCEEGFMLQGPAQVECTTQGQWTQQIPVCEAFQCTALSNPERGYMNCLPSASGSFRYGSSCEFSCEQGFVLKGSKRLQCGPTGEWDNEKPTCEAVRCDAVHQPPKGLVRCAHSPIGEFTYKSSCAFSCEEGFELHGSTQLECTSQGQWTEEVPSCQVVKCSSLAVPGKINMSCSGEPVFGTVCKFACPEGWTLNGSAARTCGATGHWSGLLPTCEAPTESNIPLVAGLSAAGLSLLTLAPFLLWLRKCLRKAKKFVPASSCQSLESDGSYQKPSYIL

SMILES: CCCCCCCCn1sccc1=O
- AC50 [1]: 1.73 µM (active)
- AC50 [2]: 2.09 µM (active)
- AC50 [3]: 0.949 µM (active)
- AC50 [4]: 1.43 µM (active)
- AC50 [5]: 1.09 µM (active)
- AC50 [6]: 1.4 µM (active)
- AC50 [7]: 9.79 µM (active)
- AC50 [8]: 8.03 µM (active)
- AC50 [9]: 6.74 µM (active)
- AC50 [10]: 9.05 µM (active)
- AC50 [11]: 11.2 µM (active)
- AC50 [12]: 9.71 µM (active)
- AC50 [13]: 10.6 µM (active)
- AC50 [14]: 11.2 µM (active)
- AC50 [15]: 5.76 µM (active)
- AC50 [16]: 9.25 µM (active)
- AC50 [17]: 9.78 µM (active)
- AC50 [18]: 4.97 µM (active)

SMILES: Nc1cc(Cl)cc(C(=O)O)c1Cl
- outcome [1]: inactive
- outcome [2]: inactive
- outcome [3]: inactive
- outcome [4]: inactive
- outcome [5]: inactive
- outcome [6]: inactive
- outcome [7]: inactive
- outcome [8]: inactive
- outcome [9]: inactive
- outcome [10]: inactive
- outcome [11]: inactive
- outcome [12]: inactive
- outcome [13]: inactive
- outcome [19]: inactive
- outcome [14]: inactive
- outcome [15]: inactive
- outcome [16]: inactive
- outcome [17]: inactive
- outcome [18]: inactive

SMILES: COC(=O)c1ccccc1N
- outcome [1]: inactive
- outcome [2]: inactive
- outcome [3]: inactive
- outcome [4]: inactive
- outcome [5]: inactive
- outcome [6]: inactive
- outcome [7]: inactive
- outcome [8]: inactive
- outcome [9]: inactive
- outcome [10]: inactive
- outcome [11]: inactive
- outcome [12]: inactive
- outcome [13]: inactive
- outcome [19]: inactive
- outcome [14]: inactive
- outcome [15]: inactive
- outcome [16]: inactive
- outcome [17]: inactive
- outcome [18]: inactive

SMILES: c1ccc(C2CO2)cc1 (configuration not stated)
- outcome [1]: inactive
- outcome [2]: inactive
- outcome [3]: inactive
- outcome [4]: inactive
- outcome [5]: inactive
- outcome [6]: inactive
- outcome [7]: inactive
- outcome [8]: inactive
- outcome [9]: inactive
- outcome [10]: inactive
- outcome [11]: inactive
- outcome [12]: inactive
- outcome [13]: inactive
- outcome [19]: inactive
- outcome [14]: inactive
- outcome [15]: inactive
- outcome [16]: inactive
- outcome [17]: inactive
- outcome [20]: inactive
- outcome [18]: inactive

SMILES: CCCCCOC(=O)c1ccccc1C(=O)OCCCCC
- outcome [1]: inactive
- outcome [2]: inactive
- outcome [3]: inactive
- outcome [4]: inactive
- AC50 [5]: 4.45 µM (active)
- outcome [6]: inactive
- outcome [7]: inactive
- outcome [8]: inactive
- outcome [9]: inactive
- outcome [10]: inactive
- outcome [11]: inactive
- outcome [12]: inactive
- outcome [13]: inactive
- outcome [19]: inactive
- outcome [14]: inactive
- AC50 [15]: 20 µM (active)
- AC50 [16]: 31.7 µM (active)
- AC50 [17]: 20 µM (active)
- outcome [18]: inactive

SMILES: CN(C)c1ccccc1
- outcome [1]: inactive
- outcome [2]: inactive
- outcome [3]: inactive
- outcome [4]: inactive
- outcome [5]: inactive
- outcome [6]: inactive
- outcome [7]: inactive
- outcome [8]: inactive
- outcome [9]: inactive
- outcome [10]: inactive
- outcome [11]: inactive
- outcome [12]: inactive
- outcome [13]: inactive
- outcome [19]: inactive
- outcome [14]: inactive
- outcome [15]: inactive
- outcome [16]: inactive
- outcome [17]: inactive
- outcome [18]: inactive

SMILES: Clc1ccc(Cl)c(Cl)c1
- outcome [1]: inactive
- outcome [2]: inactive
- outcome [3]: inactive
- outcome [4]: inactive
- outcome [5]: inactive
- outcome [6]: inactive
- outcome [7]: inactive
- outcome [8]: inactive
- outcome [9]: inactive
- outcome [10]: inactive
- outcome [11]: inactive
- outcome [12]: inactive
- outcome [13]: inactive
- outcome [14]: inactive
- outcome [15]: inactive
- outcome [16]: inactive
- outcome [17]: inactive
- outcome [18]: inactive
